Screening data (PubChem BioAssay)
BoNT F protease: BoNT/F light chain protease inhibitors, primary screen, biochemical, flow cytometry, MLPCN library. Botulinum neurotoxin type F light chain protease (Clostridium botulinum). Multiplex microsphere protease cleavage assay. inhibition, % at 10 µM. hit rate 0.22% among 360,000. AID 588497, 2011; in the data active = inhibition above about 35%, passing the limit was not always enough; inconclusive = no clear call, values can overlap the other calls
Anthrax LF inh2: Bacillus anthracis LF protease inhibitors, primary screen, biochemical, multiplex microsphere, MLPCN library; Lethal factor (Bacillus anthracis), P15917; multiplex microsphere protease cleavage assay; inhibition, % at 10 µM; hit rate 0.12% among 360,000
MazEF act: activators of E. coli MazEF toxin-antitoxin RNase, primary screen, biochemical, fluorescence, uHTS | Endoribonuclease toxin MazF (Escherichia coli (strain K12)), P0AE70 | FAM/BHQ RNA-DNA oligo cleavage fluorescence, 5 h | activation, % at 20 µM | hit rate 0.32% among 350,000; in the data active = activation above about 50%
BoNT-A LC inh2: BoNT/A light chain protease inhibitors, primary screen, biochemical, flow cytometry, MLPCN library. multiplex microsphere protease substrate cleavage. inhibition, % at 10 µM. Botulinum neurotoxin type A light chain protease (Clostridium botulinum A str. ATCC 3502). hit rate 0.17% among 360,000
Bead autofluor: counter-screen for toxin protease inhibitors: compound fluorescence; hit rate 3.1% among 360,000; AID 624483; compound autofluorescence counterscreen, microsphere flow cytometry; stronger effect = higher value; fluorescence intensity (concentration not given with the values); in the data active = fluorescence intensity above about 16000; inconclusive = no clear call, values can overlap the other calls
DUSP3 inh: VHR1 phosphatase inhibitors, primary screen, biochemical, absorbance, uHTS. inhibition, % at 13.3 µM. hit rate 0.52% among 290,000. recombinant VHR phosphatase, pNPP absorbance. AID 1654, 2009; in the data active = inhibition above about 50%
Large screens that a line does not name were inactive. In the library only some 4.1% were active in any assay of this set; here they are far more common. Cut-off read from the data, not from the text of the source, unless noted: active = inhibition above about 30%; inconclusive = no clear call, values can overlap the other calls; inactive = below that.

CCCc1nc2n[nH]c(N)c2c2c1COC(C)(C)C2	Bead autofluor 21384
CCOC(=O)C1=C(Cc2ccc(OC)cc2)C(=O)c2ccccc2C1=O	MazEF act 216.9, BoNT-A LC inh2 inconclusive
COC(=O)/C(=C1/Oc2cc(C)oc(=O)c2S1)C(F)(F)F	BoNT-A LC inh2 inconclusive, Bead autofluor 21329
CC(=O)Oc1ccc(-c2cccc(C(=O)NCC(=O)O)c2)cc1	Bead autofluor 23862
Cc1cc2cc(CN(Cc3ccc4c(c3)OCO4)C(=O)c3cnccn3)c3nnnn3c2cc1C	none
CCCS(=O)(=O)NC(=O)C1(C)CCN(C(=O)c2ccc(OC(F)F)cc2)C1 (stereo not drawn)	none (no result: MazEF act, DUSP3 inh)
COc1ccc(C(=O)CSc2nnc(CCc3ccccc3)n2-c2ccccc2)cc1	Bead autofluor 24111
CCCC(=O)Nc1ccc(C(=O)N/N=C/c2cccnc2)cc1	BoNT-A LC inh2 inconclusive, Bead autofluor 23205
O=C1CSc2ccc(C(=O)NCCC3=CCCCC3)cc2N1	BoNT-A LC inh2 inconclusive, Bead autofluor 23017
COc1ccc(Cc2c(-c3cccc(Br)c3)nc3ccc(Cl)cn23)c(C)c1	none (no result: MazEF act, DUSP3 inh)
O=C(NCc1ccccc1)c1cccc(OCC(=O)N2CCN(C(=O)c3ccco3)CC2)c1	BoNT-A LC inh2 inconclusive, Bead autofluor 20088
Cc1occc1C(=O)Nc1sccc1C(N)=O	Bead autofluor inconclusive
C/C(=N\NC(=O)CN1CCCCC1)c1cccc([N+](=O)[O-])c1	none (no result: DUSP3 inh)
CCOC(=O)CN1C=C(c2ccc3ccccc3n2)C(C[N+](=O)[O-])c2ccccc21 (stereo not drawn)	MazEF act 233
CCOC(=O)c1c(-c2ccc(C)o2)csc1NC(=O)CN(C)CC(=O)Nc1ccc(C)cc1	Bead autofluor 20236
CC(O)CNCCNCc1cccs1 (stereo not drawn)	none
CCOC(=O)c1cnn(-c2cc(C)nc3c(-c4ccccc4)cnn23)c1N	none
CCOc1cccc(C=Nc2cc(C)cc(C)c2O)c1O	BoNT-A LC inh2 inconclusive, Bead autofluor 22996
CC(=O)Nc1ccc(C(=O)NNC(=O)CCc2ccccc2)cc1	Bead autofluor 23567
Cc1cc(C)n2nc(S(=O)(=O)N(C)Cc3ccccc3)nc2n1	BoNT-A LC inh2 inconclusive, Bead autofluor 19864
Oc1cc2ccccc2cc1-c1n[nH]c(=S)n1Cc1ccco1	none
CCOC(=O)c1cc2c(=O)n3ccccc3nc2n(C)c1=NC(=O)c1c(-c2c(F)cccc2Cl)noc1C	none (no result: DUSP3 inh)
Clc1ccc(N2COC3c4cccc5cccc(c45)C32)cc1 (stereo not drawn)	Bead autofluor 22405
CS(=O)(=O)Nc1ccc(S(=O)(=O)NCCc2ccccc2)cc1	Bead autofluor 24049
CCN(CC)c1ccc(NC2CC(=O)N(CCc3ccc(OC)cc3)C2=O)cc1 (stereo not drawn)	MazEF act 60
CCCSc1nc(-c2ccccc2)cc(C(F)(F)F)c1C#N	Bead autofluor 19871
COc1cc(CN2CCCCCC2)cc(Br)c1O	BoNT F protease inconclusive, BoNT-A LC inh2 inconclusive, DUSP3 inh 55.0
O=C(/C=C/c1ccccc1)NNC(=O)C1CC1	Bead autofluor 21872
Cc1ccc(OC(=O)NC2CCS(=O)(=O)C2)cc1C (stereo not drawn)	Bead autofluor 23723
Cc1ccc(OCC(=O)N(C)CC(=O)Nc2ccccc2Cl)c([N+](=O)[O-])n1	none (no result: BoNT F protease, Anthrax LF inh2, BoNT-A LC inh2, Bead autofluor, DUSP3 inh)
Cc1cccc(Nc2nc(N)c([N+](=O)[O-])c(NCc3ccco3)n2)c1	none
CCOc1ccc2[nH]c(=O)c(C(c3nnnn3C3CCCCC3)N3CCN(C)CC3)cc2c1 (stereo not drawn)	none
C/C(=N/NC(=O)c1nnn(-c2nonc2N)c1COc1ccccc1)c1ccccc1Cl	DUSP3 inh 57.0
O=C(c1ccccc1)N1CCN(C2c3cccc4cccc(c34)C2NS(=O)(=O)c2ccccc2)CC1 (stereo not drawn)	Bead autofluor 23933
Cc1ccc(S(=O)(=O)CC2CSc3nc(N)cc(=O)n32)cc1 (stereo not drawn)	BoNT-A LC inh2 inconclusive, Bead autofluor 21227
